Assay results reported in the supplement of paper PMC4466140.

B1: unnamed (peptide)
chain: GDHPKGPPPPPPPDE

target: AgAbp1; assay: SPOT peptide array binding signal intensity (averaged, normalized) (arbitrary units (background-subtracted, floor 0; scale differs between SH3 domains)); higher = stronger binding of the SH3 domain to the peptide
Method in brief: (§1)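 Binding signal is given in arbitrary units that differ between domains and is the normalized, background-subtracted spot intensity averaged across replicates. Each GST-SH3 fusion from one of four yeast species was made in E. coli BL21(DE3), purified on glutathione Sepharose and incubated at 10 μg/ml overnight at 4°C on cellulose-bound synthetic 15-mer peptides in which cysteines were replaced by serines. Detection used anti-GST antibody, an HRP anti-mouse secondary and luminol, followed by imaging and Genespotter quantification.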

Binder	SPOT peptide array binding signal intensity
B1	≤ 0

target: AgBbc1; assay: as above
Method in brief: as §1

Binder	SPOT peptide array binding signal intensity
B1	1

target: AgBem1-D1; assay: as above
Method in brief: as §1

Binder	SPOT peptide array binding signal intensity
B1	≤ 0

target: AgBzz1-D1; assay: as above
Method in brief: as §1

Binder	SPOT peptide array binding signal intensity
B1	870

target: AgBzz1-D2; assay: as above
Method in brief: as §1

Binder	SPOT peptide array binding signal intensity
B1	85

target: AgCyk3; assay: as above
Method in brief: as §1

Binder	SPOT peptide array binding signal intensity
B1	≤ 0

target: AgFus1; assay: as above
Method in brief: as §1

Binder	SPOT peptide array binding signal intensity
B1	3.5

target: AgHof1; assay: as above
Method in brief: as §1

Binder	SPOT peptide array binding signal intensity
B1	≤ 0

target: AgHse1; assay: as above
Method in brief: as §1

Binder	SPOT peptide array binding signal intensity
B1	≤ 0

target: AgLsb1; assay: as above
Method in brief: as §1

Binder	SPOT peptide array binding signal intensity
B1	≤ 0

target: AgLsb4; assay: as above
Method in brief: as §1

Binder	SPOT peptide array binding signal intensity
B1	11.5

target: AgMyo5; assay: as above
Method in brief: as §1

Binder	SPOT peptide array binding signal intensity
B1	1360

target: AgNbp2; assay: as above
Method in brief: as §1

Binder	SPOT peptide array binding signal intensity
B1	9

target: AgRvs167; assay: as above
Method in brief: as §1

Binder	SPOT peptide array binding signal intensity
B1	0.167

target: AgSho1; assay: as above
Method in brief: as §1

Binder	SPOT peptide array binding signal intensity
B1	11

target: AgSla1-D1-D2; assay: as above
Method in brief: as §1

Binder	SPOT peptide array binding signal intensity
B1	6

target: AgSla1-D3; assay: as above
Method in brief: as §1

Binder	SPOT peptide array binding signal intensity
B1	358

target: CaAbp1-D1; assay: as above
Method in brief: as §1

Binder	SPOT peptide array binding signal intensity
B1	≤ 0

target: CaAbp1-D2; assay: as above
Method in brief: as §1

Binder	SPOT peptide array binding signal intensity
B1	≤ 0

target: CaBbc1; assay: as above
Method in brief: as §1

Binder	SPOT peptide array binding signal intensity
B1	≤ 0

target: CaBem1-D1; assay: as above
Method in brief: as §1

Binder	SPOT peptide array binding signal intensity
B1	≤ 0

target: CaBzz1-D1; assay: as above
Method in brief: as §1

Binder	SPOT peptide array binding signal intensity
B1	3200

target: CaBzz1-D2; assay: as above
Method in brief: as §1

Binder	SPOT peptide array binding signal intensity
B1	2040

target: CaCyk3; assay: as above
Method in brief: as §1

Binder	SPOT peptide array binding signal intensity
B1	≤ 0

target: CaFus1; assay: as above
Method in brief: as §1

Binder	SPOT peptide array binding signal intensity
B1	≤ 0

target: CaHof1; assay: as above
Method in brief: as §1

Binder	SPOT peptide array binding signal intensity
B1	0.25

target: CaHse1; assay: as above
Method in brief: as §1

Binder	SPOT peptide array binding signal intensity
B1	6.5

target: CaLsb1; assay: as above
Method in brief: as §1

Binder	SPOT peptide array binding signal intensity
B1	≤ 0

target: CaLsb4; assay: as above
Method in brief: as §1

Binder	SPOT peptide array binding signal intensity
B1	5.5

target: CaMyo5; assay: as above
Method in brief: as §1

Binder	SPOT peptide array binding signal intensity
B1	41

target: CaNbp2; assay: as above
Method in brief: as §1

Binder	SPOT peptide array binding signal intensity
B1	≤ 0

target: CaRvs167; assay: as above
Method in brief: as §1

Binder	SPOT peptide array binding signal intensity
B1	≤ 0

target: CaRvs167-3; assay: as above
Method in brief: as §1

Binder	SPOT peptide array binding signal intensity
B1	1.25

target: CaSho1; assay: as above
Method in brief: as §1

Binder	SPOT peptide array binding signal intensity
B1	≤ 0

target: CaSla1-D1-D2; assay: as above
Method in brief: as §1

Binder	SPOT peptide array binding signal intensity
B1	≤ 0

target: CaSla1-D3; assay: as above
Method in brief: as §1

Binder	SPOT peptide array binding signal intensity
B1	1.75

target: ScAbp1; assay: as above
Method in brief: as §1

Binder	SPOT peptide array binding signal intensity
B1	≤ 0

target: ScBbc1; assay: as above
Method in brief: as §1

Binder	SPOT peptide array binding signal intensity
B1	2.5

target: ScBem1-D1; assay: as above
Method in brief: as §1

Binder	SPOT peptide array binding signal intensity
B1	≤ 0

target: ScBzz1-D1; assay: as above
Method in brief: as §1

Binder	SPOT peptide array binding signal intensity
B1	4000

target: ScBzz1-D2; assay: as above
Method in brief: as §1

Binder	SPOT peptide array binding signal intensity
B1	31.5

target: ScCyk3; assay: as above
Method in brief: as §1

Binder	SPOT peptide array binding signal intensity
B1	≤ 0

target: ScFus1; assay: as above
Method in brief: as §1

Binder	SPOT peptide array binding signal intensity
B1	2.5

target: ScHof1; assay: as above
Method in brief: as §1

Binder	SPOT peptide array binding signal intensity
B1	≤ 0

target: ScHse1; assay: as above
Method in brief: as §1

Binder	SPOT peptide array binding signal intensity
B1	7.5

target: ScLsb1; assay: as above
Method in brief: as §1

Binder	SPOT peptide array binding signal intensity
B1	≤ 0

target: ScLsb2; assay: as above
Method in brief: as §1

Binder	SPOT peptide array binding signal intensity
B1	≤ 0

target: ScLsb3; assay: as above
Method in brief: as §1

Binder	SPOT peptide array binding signal intensity
B1	≤ 0

target: ScLsb4; assay: as above
Method in brief: as §1

Binder	SPOT peptide array binding signal intensity
B1	≤ 0

target: ScMyo3; assay: as above
Method in brief: as §1

Binder	SPOT peptide array binding signal intensity
B1	1390

target: ScMyo5; assay: as above
Method in brief: as §1

Binder	SPOT peptide array binding signal intensity
B1	1300

target: ScNbp2; assay: as above
Method in brief: as §1

Binder	SPOT peptide array binding signal intensity
B1	≤ 0

target: ScPex13; assay: as above
Method in brief: as §1

Binder	SPOT peptide array binding signal intensity
B1	≤ 0

target: ScRvs167; assay: as above
Method in brief: as §1

Binder	SPOT peptide array binding signal intensity
B1	0.333

target: ScSho1; assay: as above
Method in brief: as §1

Binder	SPOT peptide array binding signal intensity
B1	≤ 0

target: ScSla1-D1-D2; assay: as above
Method in brief: as §1

Binder	SPOT peptide array binding signal intensity
B1	≤ 0

target: ScSla1-D3; assay: as above
Method in brief: as §1

Binder	SPOT peptide array binding signal intensity
B1	≤ 0

target: SpAbp1-D1; assay: as above
Method in brief: as §1

Binder	SPOT peptide array binding signal intensity
B1	≤ 0

target: SpBbc1; assay: as above
Method in brief: as §1

Binder	SPOT peptide array binding signal intensity
B1	1.25

target: SpBzz1-D1; assay: as above
Method in brief: as §1

Binder	SPOT peptide array binding signal intensity
B1	42

target: SpBzz1-D2; assay: as above
Method in brief: as §1

Binder	SPOT peptide array binding signal intensity
B1	1.5

target: SpCyk3; assay: as above
Method in brief: as §1

Binder	SPOT peptide array binding signal intensity
B1	≤ 0

target: SpHof1; assay: as above
Method in brief: as §1

Binder	SPOT peptide array binding signal intensity
B1	≤ 0

target: SpHof1-2; assay: as above
Method in brief: as §1

Binder	SPOT peptide array binding signal intensity
B1	1.5

target: SpHof1-3; assay: as above
Method in brief: as §1

Binder	SPOT peptide array binding signal intensity
B1	≤ 0

target: SpHse1; assay: as above
Method in brief: as §1

Binder	SPOT peptide array binding signal intensity
B1	85.2

target: SpLsb1; assay: as above
Method in brief: as §1

Binder	SPOT peptide array binding signal intensity
B1	0.5

target: SpLsb4; assay: as above
Method in brief: as §1

Binder	SPOT peptide array binding signal intensity
B1	≤ 0

target: SpMyo1; assay: as above
Method in brief: as §1

Binder	SPOT peptide array binding signal intensity
B1	1500

target: SpNbp2; assay: as above
Method in brief: as §1

Binder	SPOT peptide array binding signal intensity
B1	≤ 0

target: SpPex13; assay: as above
Method in brief: as §1

Binder	SPOT peptide array binding signal intensity
B1	2

target: SpRvs167; assay: as above
Method in brief: as §1

Binder	SPOT peptide array binding signal intensity
B1	9

target: SpSla1-D1-D2; assay: as above
Method in brief: as §1

Binder	SPOT peptide array binding signal intensity
B1	9

target: SpSla1-D3; assay: as above
Method in brief: as §1

Binder	SPOT peptide array binding signal intensity
B1	≤ 0
